Screens: PubChem BioAssay, National Center for Advancing Translational Sciences (NCATS)
TDP1 inh – TDP1 (human) enzyme inhibition; Q9NUW8; recombinant TDP1, AlphaScreen DNA substrate cleavage; Potency, µM (titrated, usually from 130 µM), for the others: at the top dose activity change, negative = inhibition, most hits filed as inhibitors; 0.28% of 350,000 active; AID 485290; also: nearly all actives have a fitted effect of over 40% in size
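Recombinant human Tdp1 (E. coli-expressed, 1 nM final) preincubated with compounds 15 min at room temperature, then 5'-biotin/3'-phosphotyrosine-FITC DNA substrate (15 nM final) added for 5 min. AlphaScreen beads (10 ug/ml final) added 10 min; cleavage lowers signal.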
Gal4-VP16 FLuc – Gal4-VP16 reporter inhibition counter-screen; Drosophila S2 Gal4-VP16 UAS-luciferase, luminescence, 20 h; Potency, µM (series often up to 53.6 µM), for the others: top-dose activity, negative = inhibition, most hits filed as inhibitors; 3.5% of 310,000 active; AID 2546;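 also: Gal4-VP16 expression switched on by copper sulfate through the metallothionein promoter; nearly all actives have a fitted effect of over 50% in size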
RORgamma inh – blocks mouse ROR gamma transcriptional activity; P51450; Drosophila S2 Gal4-RORgamma UAS-luciferase reporter, 20 h; Potency, µM (titrated, usually from 53.6 µM), without a hit: at the highest dose activity change, negative = inhibition, usual class: inhibitors; 5.4% of 310,000 active; also: nearly all actives have a fitted effect of over 60% in size
Target sequence (P51450 whole entry, looked up, the tested form may be a part): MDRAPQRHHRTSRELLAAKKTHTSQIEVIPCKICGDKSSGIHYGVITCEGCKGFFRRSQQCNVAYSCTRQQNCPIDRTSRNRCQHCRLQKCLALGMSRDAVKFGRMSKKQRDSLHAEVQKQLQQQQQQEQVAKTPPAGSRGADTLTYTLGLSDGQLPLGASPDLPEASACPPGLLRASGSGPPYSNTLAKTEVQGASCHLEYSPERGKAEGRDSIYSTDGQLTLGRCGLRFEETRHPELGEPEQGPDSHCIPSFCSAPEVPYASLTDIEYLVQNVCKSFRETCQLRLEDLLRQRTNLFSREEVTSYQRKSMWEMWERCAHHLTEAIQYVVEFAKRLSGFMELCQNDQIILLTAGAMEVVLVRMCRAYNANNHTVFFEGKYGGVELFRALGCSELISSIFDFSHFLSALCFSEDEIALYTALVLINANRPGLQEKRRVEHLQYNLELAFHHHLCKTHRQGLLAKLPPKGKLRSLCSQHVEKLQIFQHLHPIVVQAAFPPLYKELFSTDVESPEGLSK
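ROR gamma transcriptional activity was tracked as Gal4-UAS luciferase output in stably transfected Drosophila Schneider cells, with compound added 1 hr before 700 uM copper sulfate induction and a 20 hr ambient-temperature incubation.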
DT40 TDP1 no CPT – qHTS for Inhibitors of human tyrosyl-DNA phosphodiesterase 1 (TDP1): qHTS in cells in absence of CPT. DT40 Tdp1-/- hTDP1 cells, no CPT, ATP luminescence, 48 h. Potency, µM (doses to about 46.2 µM), inactives show at the top dose activity change, negative = growth inhibition, most hits filed as inhibitors. 15% of 420,000 active; also: nearly all actives have a fitted effect of over 55% in size
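Readout: luminescence from CellTiter-Glo after 30 min in the dark at RT. Cells: DT40 Tdp1-/- with stable hTDP1, 400/well. Exposure: compounds alone, ≥48 hr, 37 °C.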
DT40 TDP1 CPT – DT40-hTDP1 cell growth loss with CPT; chicken DT40 Tdp1-/-;hTDP1 cells + 20 nM CPT, ATP luminescence, 48 h; Potency, µM (top dose mostly 46.2 µM), for inactives: at the top dose activity change, negative = growth inhibition, hits mostly inhibitors; 12% of 420,000 active; AID 686979; also: nearly all actives have a fitted effect of over 55% in size
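Cell growth measured by CellTiter-Glo luminescence after a minimum 48 h, 37 C compound exposure with 20 nM CPT in Tdp1-knockout DT40 cells stably expressing hTDP1, seeded 400/well; qHTS titration format.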
Active calls of the source: *; u = inconclusive; x = no result shown; [ ] = remark or other dose. Most compounds without a hit are left out; they make up all but 19% or so of the library. Calls follow the shape of the dose curve; as a rule, active = well fitted curve in the direction sought with a large enough effect; inconclusive = small, poorly fitted or top-dose-only effect, or another doubt; inactive = no such curve, though single readings can be large; an effect the other way counts as inactive or inconclusive. % is scaled to controls: 0 for no effect and ±100 for the full control effect; potency is read from the fitted curve at half-maximal effect.

SMILES | TDP1 inh | Gal4-VP16 FLuc | RORgamma inh | DT40 TDP1 no CPT | DT40 TDP1 CPT
COc1ccc(Nc2cc(C(=O)NCc3cccnc3)c3ccccc3n2)c(OC)c1 | 4.6% | -8.1% | u | x | x
CN(CCN1CCOCC1)C(=O)C1CCC(=O)N(Cc2ccc(Cl)cc2)C1 (stereo not given) | x | x | x | -4.9% | -1.8%
C=CC[C@@H](CC(=O)N(CCO)Cc1ccccc1)C(=O)N[C@@H](COC(=O)[C@H](CC=C)CC(=O)OC(C)(C)C)Cc1c[nH]c2ccccc12 | 3.1% | x | x | u | u
O=C(NCc1ccccn1)C1CCN(S(=O)(=O)c2ccccc2F)CC1 | 0.1%[56.1 µM] | x | x | 0.1% | -2.9%
COc1ccc(CNC(=O)c2cccc3c(-c4cccnc4)coc23)cc1OC | x | x | x | 1.46µM* | 1.16µM*
COc1cccc(Cn2c(CNS(=O)(=O)c3ccc4c(c3)CCCC4)nc3cccnc32)c1 | 4.4% | x | x | u | u
CCCNC(=O)C1(C)CCN(Cc2ccc(-c3ccccc3)o2)C1 (stereo not given) | x | x | x | u | 23.1µM*
Cn1c(NCc2cccnc2)nc2c1c(=O)n(Cc1ccccc1F)c(=O)n2C | 4.6% | -0.4% | 0.4% | u | u
C=CCOc1ccc(C2NC(=S)NC3=C2CCc2ccccc23)cc1 (stereo not given) | 11.4% | 12.6µM* | 3.55µM* | u | u
c1ccc(-c2c3ccccc3nc3[nH]c4ccccc4c23)cc1 | 0.0% | u | 11.2µM* | u | u
COc1ccc(NS(=O)(=O)c2ccc(N3C(=O)CCC3=O)cc2)cc1 | 2.0% | 2.2% | 42.7% | -3.0% | -6.0%
CCOc1cc(-c2ccc(OC(=O)c3ccc(OC)cc3)c(OC)c2)cc(=O)c2c(C)oc(C)c12 | 4.9% | x | x | 18.4µM* | 14.6µM*
COc1ccc(C)cc1NC(=O)C1CC(=O)N(CCc2ccccc2)C1 (stereo not given) | 5.0% | -10.5% | -2.1% | 14.4% | -2.0%
Cc1cc(C)cc(NC(=O)C2CCCN2S(=O)(=O)c2ccc3c(c2)CCCC(=O)N3)c1 (stereo not given) | 5.3% | x | x | u | u
COCCOC(=O)c1[nH]c2c(c1C)C(=O)CC(c1cccs1)C2 (stereo not given) | 4.6% | -2.2% | 39.6% | 1.3µM* | 1.16µM*
CC1(Cc2ccc(Cl)cc2)C(=O)Nc2c(Cl)cccc21 (stereo not given) | x | x | x | u | -20.1%
COc1cc(NS(=O)(=O)c2cc(Br)cc3c2N(C(C)=O)C(C)C3)cc(OC)c1 (stereo not given) | 0.0% | x | x | 18.4µM* | 13µM*
COC/C=C/C1=CC2=CC(=O)C(C)(OC(=O)c3cnc4ccccc4n3)C(=O)C2=CN1Cc1ccccc1 (stereo not given) | 16.4%[12.3 µM] | -0.4% | 12.8% | 16.4µM* | u
O=C(NNC(=O)c1cccc2ccccc12)c1ccccc1O | 2.5% | 5.1% | -0.8% | u | 14.6µM*
COc1ccccc1C(=O)C1CCCN(C(=O)C2CCCC2)C1 (stereo not given) | 2.6% | -2.9% | u | 3.0% | 1.0%
O=C(Cc1n[nH]c(=O)c2ccccc12)OCC(=O)c1ccc2c(c1)OCCO2 | 6.2% | -1.5% | -25.8% | 1.3µM* | 0.92µM*
COc1ccc(NC(=O)N2CCCC3(CCN(C(=O)c4cccn4C)CC3)C2)cc1 | x | -4.6% | -24.9% | -1.9% | u
CCOC(=O)c1c(C2CC2)csc1NC(=O)COC(=O)c1cc(OC)c(OC)cc1[N+](=O)[O-] | 2.3% | -5.1% | 0.4% | 20.6µM* | u
Fc1cccc(/C=N/Nc2ccc3ccccc3n2)c1 | 11.8% | u | 7.08µM* | u | u
CC(C)(C)c1ccc(-c2ncccc2O)cc1 | 3.0% | -2.3% | 1.4% | u | -14.0%
CCc1ccc(NS(=O)(=O)c2ccc3[nH]cc(C(=O)N(C)Cc4ccco4)c(=O)c3c2)cc1 | x | 0.1% | 2.9% | 14.6µM* | u
CCCn1c(=O)c2sccc2n2c(CCCC(=O)NCc3ccco3)nnc12 | x | 4.0% | -11.7% | -11.0% | -28.0%
COc1cc(/C=N/NC(=O)c2cc(-c3cccs3)nc3ccccc23)ccc1O | 3.7% | 17.4% | 1.0% | 9.2µM* | 9.2µM*
